Measurements taken from the supplement of paper PMC6555819.

Columns and labels:
Assay in all cases: PBM binding z-score (relative to random genomic background probes); higher = stronger binding; sequences stand for … in GC…GCGATTGACAGCGTAGAATGAAGG
[1] = system: FXR:RXRa (NR concentration 270 nM, RXRa partner concentration 90 nM)
Method in brief: (§1)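 For binding z-scores, the reference was random background probes on custom Agilent 4×180K protein-binding microarrays. These arrays were incubated 1 h with ligand-free nuclear receptor dimers in PBS pH 7.4, 2% milk, 0.02% Triton X-100, 1 mM DTT, 0.2 mg/mL BSA and 0.4 mg/ml salmon testes DNA. Fluorescence was scanned after antibody detection of each partner (one per run) and regression-normalized.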

[2] = system: LXRa:RXRa (NR concentration 270 nM, RXRa partner concentration 90 nM)
Method in brief: as §1

[3] = system: LXRa homodimer (NR concentration 270 nM)
Method in brief: as §1

[4] = system: LXRb:RXRa (NR concentration 270 nM, RXRa partner concentration 90 nM)
Method in brief: as §1

[5] = system: LXRb homodimer (NR concentration 270 nM)
Method in brief: as §1

[6] = system: PPARa:RXRa (NR concentration 270 nM, RXRa partner concentration 90 nM)
Method in brief: as §1

[7] = system: PPARg:RXRa (NR concentration 180 nM, RXRa partner concentration 90 nM)
Method in brief: as §1

[8] = system: PPARg:RXRa 270nM:90nM, anti-RXR (NR concentration 270 nM, RXRa partner concentration 90 nM)
Method in brief: as §1

[9] = system: PPARg:RXRa 30nM:10nM, anti-RXR (NR concentration 30 nM, RXRa partner concentration 10 nM)
Method in brief: as §1

[10] = system: PPARg:RXRa 90nM:30nM, anti-RXR (NR concentration 90 nM, RXRa partner concentration 30 nM)
Method in brief: as §1

[11] = system: PPARg:RXRa DBDmut IVT, anti-RXR (DBD mutation: RXRa K156A/R161A, NR concentration 270 nM, RXRa partner concentration 90 nM)
Method in brief: as §1

[12] = system: PPARg:RXRa IVT, anti-PPARg (NR concentration 270 nM, RXRa partner concentration 90 nM)
Method in brief: as §1

[13] = system: PPARg DBDmut:RXRa IVT, anti-PPARg (DBD mutation: PPARg1 K132A/R137A, NR concentration 270 nM, RXRa partner concentration 90 nM)
Method in brief: as §1

[14] = system: PPARg DBDmut IVT, anti-PPARg (DBD mutation: PPARg1 K132A/R137A, NR concentration 270 nM)
Method in brief: as §1

[15] = system: PPARg homodimer (NR concentration 180 nM)
Method in brief: as §1

[16] = system: PXR:RXRa (NR concentration 270 nM, RXRa partner concentration 90 nM)
Method in brief: as §1

[17] = system: PXR homodimer (NR concentration 270 nM)
Method in brief: as §1

[18] = system: RARa:RXR (NR concentration 270 nM, RXRa partner concentration 90 nM)
Method in brief: as §1

[19] = system: RARa homodimer (NR concentration 270 nM)
Method in brief: as §1

[20] = system: RARb:RXRa (NR concentration 270 nM, RXRa partner concentration 90 nM)
Method in brief: as §1

Sequence	PBM binding z-score [1]	PBM binding z-score [2]	PBM binding z-score [3]	PBM binding z-score [4]	PBM binding z-score [5]	PBM binding z-score [6]	PBM binding z-score [7]	PBM binding z-score [8]	PBM binding z-score [9]	PBM binding z-score [10]	PBM binding z-score [11]	PBM binding z-score [12]	PBM binding z-score [13]	PBM binding z-score [14]	PBM binding z-score [15]	PBM binding z-score [16]	PBM binding z-score [17]	PBM binding z-score [18]	PBM binding z-score [19]	PBM binding z-score [20]
CGAACTGGGTCATCCAGGACAGTGAATACATTGA	3.3	1.9	0.0995	1.9	-0.478	4.92	7.51	5.92	3.5	5.51	7.33	8.01	5.1	4.27	2.15	2.01	0.0976	3.11	0.785	3.21
ACTAATAGTTGACTTAGGGCAACCGATACGACGC	0.35	0.168	0.0838	-0.131	0.352	-0.132	0.962	0.054	0.137	0.153	0.0501	0.335	0.861	0.863	0.622	0.0101	0.295	0.399	0.56	1.01
TCATATAGGTAAATGCTAGGTGTAAGTCCGATCT	0.454	0.941	0.2	0.659	-0.0969	1.05	0.749	2.17	3.9	2.97	3.8	1.94	0.286	1.15	0.2	0.655	-0.0284	0.00446	1.01	0.377
ACGGACAGGTGAGTGAAGGTAACTCAGCTGGACG	0.715	0.141	-0.591	-0.294	-0.864	0.253	0.452	0.12	-0.363	0.0719	0.373	0.578	-0.111	-0.701	-0.338	-0.142	-0.376	0.477	-0.21	0.913
ACTAGCAGGCAAAGTTTGGGTCACTCAAACAAAG	0.0773	0.185	-0.475	0.807	-0.762	1.33	-0.0441	0.288	-0.32	0.224	-0.359	0.492	-0.258	-0.0533	0.153	0.68	-0.439	1.32	-0.701	1.07
CTTACTGGGCCACGAAAGGTCATTGATTCAGTGA	5.51	6.24	4.47	5.13	0.827	5.66	6.99	6.33	4.14	5.7	7.15	7.26	1.25	0.41	3.04	5.88	2.14	5.98	0.212	4.38
AGTCAAAGTTCACTAGGTAACGTAGGATTCAGCT	5.02	4.93	3.02	2.92	0.939	4.65	7.24	6.38	3.58	5.79	2.76	4.99	0.535	0.509	2.04	3.89	2.85	2.82	0.778	4.83
CCTACTGGGCCAAAAAGGTCATCGATGCCGATAA	3.69	4.2	2.69	4.33	0.178	4.93	4.32	4.61	2.07	4.04	3.54	4.4	-0.683	0.00778	3.39	4.69	1.58	5.26	2.06	4.53
CCGACTGGGGCATAAGGTTACCTTAAGCCAGCCC	0.144	2.16	-0.305	0.631	-1.36	1.9	2.04	3.18	0.872	2.64	2.68	3.27	-0.344	-1.61	0.545	0.197	-0.44	1.22	-0.764	1.49
CAAACTAGGTCACACAGGTCAAAGTCCGTGCGTA	5.67	5.43	4.2	4.82	0.995	5.71	9.3	7.72	5.14	7.46	8.75	9.19	1.71	1.11	2.43	4.78	4.14	4.85	0.759	4.59
CGAACGAGGGCATGAATTGATAGCAAATGCCGAT	-0.0699	-0.102	-0.436	-0.0113	-0.655	0.924	0.992	0.623	0.00744	0.388	2.65	1.53	0.103	-0.47	0.00872	0.118	-0.261	0.259	-0.227	1.72
GCAGACAGGTGAAACCCAGGTAACTCAGGGTGGC	0.292	-0.00475	-0.738	-0.364	-0.909	0.818	0.657	-0.0881	-0.673	-0.524	0.362	0.476	-0.384	-0.363	-0.871	-0.19	-0.863	0.261	-1.14	0.645
TCATATAGGTAAAACGTGAAAGTCGGTGTGGTAA	0.91	0.644	0.37	0.856	0.255	2.09	2.92	4.34	4.63	4.71	6.04	2.88	0.79	1.01	1.25	0.221	0.241	0.571	1.24	0.406
GCTCGCAGGACAAGGTCAGAGCTTTGTCCGTAGA	1.42	1.47	-0.546	1.08	-1.31	2.19	-0.311	0.692	-0.968	-0.0202	-0.189	0.355	-1.69	-1.23	-0.0307	1.35	-0.47	1.6	-1.24	3.05
